Among all 350,000 compounds or so, about 5,500 (1.6%) were called active.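 Rule for the calls: active = significant combined selectivity score with lowered wild-type GFP, culture density cut under 30%, mutant RFP and density less affected; inactive = any of these conditions unmet.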 Only a selection was taken, and actives are over-represented in it overall.

The test in a line: reduced GFP signal of wild-type E. coli, primary screen, bacterial rRNA inhibitor project, GFP/RFP fluorescence, OD600, single point (AID 720706). Conditions: E. coli WT GFP vs humanized-ribosome RFP mutants, 24 h; GFP signal change (wild-type ribosome): stronger effect = lower value, DMSO median 0, no signal -100; OD600 change: measured here: OD600 growth, DMSO median 0, no signal -100; RFP signal change: measured here: RFP humanized mutant strains, DMSO median 0, no signal -100, concentration not given here.
Regarding `COc1ccc(C2CC(c3ccccc3)=NN2C(=O)CSc2nccc(=O)[nH]2)cc1` (stereo not given), the GFP signal change (wild-type ribosome) is 5.08% (inactive), the OD600 change was 8.39% and the RFP signal change is -0.959%.

As to `COCCNC(=O)/C(C#N)=C/c1nc(N(C)C)n(-c2ccc(F)cc2)c1Cl`, the GFP signal change (wild-type ribosome) was 23.8% (inactive), the OD600 change came out at 16.1% and the RFP signal change turned out to be 2.57%.

As to `O=C(NC1CCN(C(=S)Nc2ccc(Cl)cc2)CC1)C1CCCCC1`, the GFP signal change (wild-type ribosome) was 6.47% (inactive), the OD600 change is 11.2% and the RFP signal change is 0.251%.

Consider `Cc1noc(C)c1NC(=O)Nc1ccc2c(c1)C(=O)N([C@@H](C)CO)C[C@H](C)[C@H](CN(C)CC1CCCCC1)O2`, for which the GFP signal change (wild-type ribosome) was 2.74% (inactive), the OD600 change is 1.93% and the RFP signal change is -1.48%.

Consider `O=S(=O)(Cc1ccccc1)NCC[C@@H]1CC[C@@H](NS(=O)(=O)c2ccccc2)[C@@H](CO)O1`, for which the GFP signal change (wild-type ribosome) was -0.181% (inactive), the OD600 change was 0.151% and the RFP signal change was 1.58%.

As for `CNC(=O)c1ccsc1NC(=O)c1ccc(S(=O)(=O)N2CCc3ccccc32)cc1`, the GFP signal change (wild-type ribosome) is -14% (active), the OD600 change is -3.21% and the RFP signal change was -0.575%.

For the compound `CN(C(=O)CN(CCO)CC(=O)N(C)C(C)(C)Cc1ccccc1)C(C)(C)Cc1ccccc1`, the GFP signal change (wild-type ribosome) is -31.9% (inactive), the OD600 change is -35.7% and the RFP signal change turned out to be -7.29%.

For `Cc1noc(C)c1S(=O)(=O)Nc1ccc2c(c1)CC(=O)N([C@@H](C)CO)C[C@H](C)[C@H](CN(C)C(=O)Nc1cccc3ccccc13)O2`, the GFP signal change (wild-type ribosome) was -2.17% (inactive), the OD600 change was determined as -1.79% and the RFP signal change worked out at 1.2%.

As to `Cc1nn(-c2ccccc2)c(C)c1/C=N/NC(=O)CSc1nc2ccccc2c(=O)n1-c1ccccc1`, the GFP signal change (wild-type ribosome) was 14.9% (inactive), the OD600 change was 17.7% and the RFP signal change was -2.02%.

On to `Cc1c(C(=O)NCC(c2ccco2)N2CCCC2)oc2ccc(Cl)cc12` (stereo not given), for which the GFP signal change (wild-type ribosome) was -0.887% (inactive), the OD600 change was -24.2% and the RFP signal change was 6.54%.

Take `COc1ccc2c3c(n(C)c2c1)[C@H](CO)N(S(=O)(=O)c1ccc(C)cc1)CC31CCN(C(=O)c2ccccn2)CC1`: the GFP signal change (wild-type ribosome) is -3.17% (inactive), the OD600 change came out at -3.75% and the RFP signal change was 3.99%.

`CN(C)CCOc1ccc(Cl)cc1C(C)(C)C`: the GFP signal change (wild-type ribosome) is -1.5% (inactive), the OD600 change came to 4.96% and the RFP signal change was 1.97%.

In the case of `COc1ccc(CN(C)C[C@H]2Oc3ccc(NS(=O)(=O)c4ccc(Cl)cc4)cc3CC(=O)N([C@@H](C)CO)C[C@H]2C)cc1`, the GFP signal change (wild-type ribosome) was -45.9% (active), the OD600 change is -36.8% and the RFP signal change is -1.42%.

For `C[C@@H]1CN([C@@H](C)CO)S(=O)(=O)c2ccc(Br)cc2O[C@@H]1CN(C)C(=O)C1CCCCC1`, the GFP signal change (wild-type ribosome) is -5.25% (inactive), the OD600 change is -9.29% and the RFP signal change was found to be 0.015%.

As for `O=S(=O)(NC[C@H]1[C@H](c2ccccc2)[C@H](CO)N1CC1CC1)c1ccccc1`, the GFP signal change (wild-type ribosome) was -3.76% (inactive), the OD600 change was -2.41% and the RFP signal change is -1.76%.

Turning to `O=C(Nc1nnc(Cc2ccccc2)s1)c1cnccn1`, the GFP signal change (wild-type ribosome) was 13.9% (inactive), the OD600 change was found to be 13.3% and the RFP signal change was 1.31%.

In the case of `C[C@@H]1CN([C@@H](C)CO)S(=O)(=O)c2ccc(-c3ccc(F)cc3)cc2O[C@H]1CN(C)C(=O)c1ccccc1F`, the GFP signal change (wild-type ribosome) is -8.04% (inactive), the OD600 change is -21% and the RFP signal change amounted to -3.3%.

With `COc1cc(C(=O)NCC(=O)N2CC=C(c3ccccc3)CC2)cc(OC)c1OC`, the GFP signal change (wild-type ribosome) was -28.4% (active), the OD600 change is -22% and the RFP signal change is 0.011%.

Regarding `CC1(C)CC(=O)C=C(c2ccc(Cl)c(C(F)(F)F)c2)C1`, the GFP signal change (wild-type ribosome) is 2% (inactive), the OD600 change is -0.255% and the RFP signal change was -10.1%.

`Cc1ccc(C)c(NC(=O)NNC(=O)c2ccc3ccccc3c2O)c1`: the GFP signal change (wild-type ribosome) was 7.08% (inactive), the OD600 change was 7.28% and the RFP signal change is -0.547%.

With `CCC(O)C1CCN(Cc2cn(-c3ccc(OC)cc3)nc2-c2cccc(F)c2)CC1` (stereo not given), the GFP signal change (wild-type ribosome) is -12.5% (inactive), the OD600 change was -11% and the RFP signal change is 3.52%.

`Cc1ccccc1S(=O)(=O)N1CC(=O)N2[C@H](CO)[C@H](c3ccc(C#CCN(C)C)cc3)[C@H]2C1`: the GFP signal change (wild-type ribosome) is 4.6% (inactive), the OD600 change was 9.79% and the RFP signal change is 0.298%.

As for `C/C=C/c1cnc2c(c1)C(=O)N([C@H](C)CO)C[C@H](C)[C@@H](CN(C)CC1CCOCC1)O2`, the GFP signal change (wild-type ribosome) is 7.65% (inactive), the OD600 change is 16.9% and the RFP signal change was found to be -1.32%.

With `COC(=O)C[C@H]1C[C@H]2c3cc(NC(=O)NC4CCCCC4)ccc3O[C@H]2[C@H](CO)O1`, the GFP signal change (wild-type ribosome) is 3.18% (inactive), the OD600 change was found to be 0.77% and the RFP signal change is 1.45%.

For the compound `CCOc1ccccc1CNS(=O)(=O)c1cc(-c2cc(C)no2)ccc1C`, the GFP signal change (wild-type ribosome) was -6.17% (inactive), the OD600 change turned out to be -29.1% and the RFP signal change is -15.4%.

Take `COCCNc1nc(-c2ccccc2)nc2c1oc1ccccc12`: the GFP signal change (wild-type ribosome) was -38% (inactive), the OD600 change is -50.5% and the RFP signal change was -2.59%.

Regarding `O=S(=O)(NC1CC2CCC1C2)c1ccc(Cl)cc1` (stereo not given), the GFP signal change (wild-type ribosome) is 3.91% (inactive), the OD600 change amounted to -2.44% and the RFP signal change came to -1.19%.

Consider `COc1cc(C(=O)NCc2cc3cc(Cl)ccc3n2C)cc(OC)c1OC`, for which the GFP signal change (wild-type ribosome) was 4.54% (inactive), the OD600 change is 12% and the RFP signal change is 5.4%.

Turning to `COc1ccc(S(=O)(=O)Nc2ccc3c(c2)CC(=O)N([C@H](C)CO)C[C@H](C)[C@@H](CN(C)C(=O)NC(C)C)O3)cc1`, the GFP signal change (wild-type ribosome) was 1.06% (inactive), the OD600 change is 6.54% and the RFP signal change amounted to -0.682%.

For `CCCNC(=O)N1CC2(C1)CN(Cc1cccc(F)c1)[C@@H](CO)c1[nH]c3cc(OC)ccc3c12`, the GFP signal change (wild-type ribosome) is 0.104% (inactive), the OD600 change was 3.77% and the RFP signal change is 0.338%.

`CN(c1ccccc1)S(=O)(=O)c1ccc(C(=O)NCCc2ccccc2)cc1`: the GFP signal change (wild-type ribosome) is -12.7% (inactive), the OD600 change was -28.7% and the RFP signal change amounted to -1.12%.

Turning to `COc1cccc(C(=O)c2cc3ccc(O)cc3oc2=O)c1`, the GFP signal change (wild-type ribosome) is -30.5% (active), the OD600 change is -15% and the RFP signal change was 1.31%.

On to `COc1ccc(NC(=O)N(C)C[C@@H]2Oc3ccc(NS(=O)(=O)c4ccc(Cl)cc4)cc3C(=O)N([C@H](C)CO)C[C@@H]2C)cc1`, for which the GFP signal change (wild-type ribosome) is -1.87% (inactive), the OD600 change is -3.81% and the RFP signal change amounted to 4.46%.

For the compound `CC(C)(C)c1ccc(CCC2OCC(CN3CCOCC3)O2)cc1` (stereo not given), the GFP signal change (wild-type ribosome) was -33.2% (active), the OD600 change stood at -11.3% and the RFP signal change is -5.34%.

As for `C[C@@H]1CN([C@@H](C)CO)S(=O)(=O)c2ccc(C#Cc3ccc(F)cc3)cc2O[C@@H]1CN(C)CC1CC1`, the GFP signal change (wild-type ribosome) was 3.12% (inactive), the OD600 change is -6.33% and the RFP signal change was 12.1%.

On to `CC(C)(C)NC(=O)NC(=O)COC(=O)Cc1c(F)cccc1Cl`, for which the GFP signal change (wild-type ribosome) was -13.1% (inactive), the OD600 change was -4.75% and the RFP signal change was determined as 3.43%.

`S=C(NNC(=S)NC1CC2C=CC1C2)NC1CC2C=CC1C2` (stereo not given): the GFP signal change (wild-type ribosome) was -47.5% (active), the OD600 change is -15.1% and the RFP signal change is -13.4%.

Turning to `COc1cccc(-c2coc3cc4oc(=O)c(CC(=O)O)c(C)c4cc23)c1`, the GFP signal change (wild-type ribosome) is -25.9% (inactive), the OD600 change was found to be -55.2% and the RFP signal change was -6.38%.

For `Cc1c(C(=O)NCCN2CCOCC2)sc2nc(-c3ccc(F)cc3)cn12`, the GFP signal change (wild-type ribosome) is -16.9% (active), the OD600 change was -2.55% and the RFP signal change stood at 3.25%.

On to `CCc1c(N=O)c(-c2ccccc2)n(O)[n+]1[O-]`, for which the GFP signal change (wild-type ribosome) was -18.1% (active), the OD600 change is 0.75% and the RFP signal change was found to be -2.88%.

The values above are taken from PubChem BioAssay AID720706 (Broad Institute, 2013).
